CHX counter = counter-screen for Shiga toxin inhibitors: cycloheximide protein synthesis inhibition; cell reporter, cycloheximide protein synthesis inhibition counterscreen; max response, %; actives 12% (n = 300,000); AID 2314; in the data active means max response mostly above about 13%, no sharp cut-off; inactive means mostly below about 14%; further: read at 38.3 µM for the half of the compounds with a filed dose; 0% is about no effect
SARS PLpro yeast = blocks SARS-CoV papain-like protease in a yeast assay; S. cerevisiae expressing SARS-CoV PLpro, growth rescue; Potency, µM (titrated, usually from 32.9 µM), for the others: at the highest dose activity, positive = growth rescue, hits mostly activators; actives 0.19% (n = 330,000); calls by dose curve; further: potency means the concentration at half of the fitted maximal effect; 0% is about no effect; nearly all actives have a fitted effect of over 55% in size
Pf growth 48h = P. falciparum growth inhibition at 48 hours (one generation); P. falciparum luciferase growth in erythrocytes, 48 h; Potency, µM (highest dose often 28.7 µM), without a hit: at the highest dose activity change, negative = inhibition, most hits filed as inhibitors; actives 5.9% (n = 310,000); further: potency means the concentration at half of the fitted maximal effect; on the % scale 0 is the no-effect control and ±100 the full control effect
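Parasite viability was followed by luminescence of a genomically integrated firefly luciferase. Cultures held 0.1% parasitemia at 2% hematocrit (final), incubated under 5% CO2 at 37 C.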
Shiga toxin inh = inhibitors of Shiga toxin in Vero cells | Vero cells, Shiga toxin protein synthesis inhibition reporter | inhibition, % at 38.7 µM | actives 9.2% (n = 290,000); in the data active means inhibition mostly above about 28%, no sharp cut-off; inactive means mostly below about 43%; further: 0% is about no effect
NS1 function inh = influenza NS1 inhibition; Potency, µM (highest dose often 46.1 µM), for inactives: at the highest dose activity, positive = more growth; actives 0.4% (n = 270,000); calls by dose curve; further: potency means the concentration at half of the fitted maximal effect; actives are rising curves; nearly all actives have a fitted effect of over 50% in size
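OD600 was taken as the measure of yeast growth restored by compound in an NS1-expressing S. cerevisiae strain. Cells had been washed out of glucose medium and diluted 1:100 into galactose -URA medium, pH 6.0.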
Pf growth 96h = P. falciparum growth inhibition at 96 hours. Potency, µM (highest dose often 28.7 µM), for inactives: top-dose activity change, negative = inhibition, most hits filed as inhibitors. actives 6.9% (n = 320,000). P. falciparum luciferase reporter growth, 96 h; further: potency means the concentration at half of the fitted maximal effect; on the % scale 0 is the no-effect control and ±100 the full control effect
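Compounds incubated with erythrocytes infected by luciferase-expressing P. falciparum (2% hematocrit, 0.05% parasitemia final) for 96 hours, 37 C in 5% CO2. Growth inhibition scored as decreased luciferase luminescence.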
The depositor's hits bear a star; u = inconclusive; x = no result given. The list is not random: actives were taken first. Their share in the collection is about 21%. Unless noted, the call rests on the fitted dose curve; in most records, active means well fitted inhibition curve with a large enough effect; inconclusive means small, poorly fitted or top-dose-only effect, or another doubt; inactive means no such curve, though single readings can be large or run the other way.

SMILES	CHX counter	SARS PLpro yeast	Pf growth 48h	Shiga toxin inh	NS1 function inh	Pf growth 96h
COc1ccccc1NC(=O)O/N=C(\N)c1ccccc1	10	-2%	8%	24	-56%	-3%
Cc1nc2ccccc2nc1SCC(=O)c1ccccc1	16	10%	11%	19	-6%	-21%
COc1cc(OC)c2ccc(=O)oc2c1C(CCN1CCN(c2ccccc2)CC1)c1ccc(N(C)C)cc1 (stereo not given)	-6	1%	12µM*	-14	-4%	10µM*
O=C(CCc1ccccc1)Nc1ccc2c(c1)OCO2	53*	-2%	104%	89*	-24%	1%
N#CCCN(C(=O)COC(=O)COc1ccccc1Cc1ccccc1)c1ccccc1	x	5%	23%	x	x	-7%
O=S(=O)(c1ccc(-c2ccccn2)s1)N1CCC2(CC1)OCCO2	-2	1%	3%	21	-7%	-5%
BrC(/C=N/N1CCN(Cc2ccccc2)CC1)=C/c1ccccc1	8	-1%	-20%	21	-37%	5%
CC(=O)c1ccc(S(=O)(=O)N2CCCc3ccccc32)cc1	11*	-4%	10%	27	14%	u
CCN(CC(=O)Nc1ccccc1OC)C(=O)CN1C(=O)NC(C)(c2ccccc2)C1=O (stereo not given)	x	2%	-27%	x	x	-20%
Cc1cccc(Nc2nc(N)nc(CN3CCC(C(N)=O)CC3)n2)c1C	-2	1%	-3%	9	-2%	x
Cc1cccc(N(C(=O)c2ccc(CN3CCOCC3)o2)C(C(=O)NC(C)(C)C)c2ccc(F)cc2)c1 (stereo not given)	5	-2%	8.3µM*	-14	-1%	u
Cc1c(CNCCc2ccccc2Cl)c(C(=O)O)c(C)n1-c1ccccc1	17*	0%	u	32	1%	0%
O=C(Nc1ccccc1)c1ccc(-c2ccccc2Cl)o1	38*	9%	143%	58	-20%	99%
COc1ccc(CNC(=O)c2ccc(Cn3nc(C)cc3C)o2)cc1	-1	4%	3%	-6	10%	1.5µM*
Cn1c(-c2cccs2)[n+](C)c2ccccc21	0	-3%	1µM*	2	x	-11%
CC(=O)N1CC(C)Sc2ccc(S(=O)(=O)NCc3ccc(Cl)cc3)cc21 (stereo not given)	1	-8%	5%	-18	-8%	u
CC(C)Oc1ccc(C(=O)OCC(=O)NC2CCCCCC2)cc1	x	-5%	u	x	x	-22%
Cc1ccc(OCC(=O)NNC(=O)C2CCCO2)c(C)c1 (stereo not given)	21*	0%	u	12	x	42%
Clc1ccc(C2=NNC(=NCc3ccccc3)SC2)cc1	20	-2%	u	74*	x	u
COc1ccc(-c2nc3ncccn3c2Br)cc1	28*	-1%	134%	73*	-34%	18%
Cc1ccc(C)c(OCc2nnc(NC(=O)c3ccco3)s2)c1	-2	-2%	8%	-9	1%	10µM*
COc1cccc(-c2nc(NC(C)C)c3ccccc3n2)c1O	-4	-22%	u	-6	-135%	u
CCOC(=O)c1csc(NC(=O)c2cc(=O)c3ccccc3o2)n1	29	8%	4%	24	x	0.074µM*
COc1ccc(CN2CCN(C3CCC3)CC2CCO)cc1C (stereo not given)	-2	8%	2%	-11	2%	0%
O=C(COC(=O)c1ccccc1NC(=O)c1ccco1)NCCC1=CCCCC1	30*	-3%	-19%	108	-7%	x
O=C1CCCN1S(=O)(=O)c1ccc(F)cc1	12	-2%	0%	17	18%	-7%
